In all, about 58,000 compounds went through this assay and about 3,400 (5.9%) were called active.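 The calls were made as follows: active = luminescence count or its row- and column-corrected plate score outside the 99.7% band of the plate's sample wells, on either side; inactive = the rest.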 The sample as a whole holds a higher share of actives than the screen did.
Target: D(1A) dopamine receptor (Homo sapiens) (UniProt P21728)
Test: D1 CRE-luciferase signal change, two-sided – cell-based, HEK293 D1, dopamine EC30, D1 allosteric modulator project, primary screen (AID 641)
Conditions: dopamine EC30 potentiation, at 10 µM, actives deviate in either direction

Sequence of D(1A) dopamine receptor (Homo sapiens) (P21728 whole entry, looked up): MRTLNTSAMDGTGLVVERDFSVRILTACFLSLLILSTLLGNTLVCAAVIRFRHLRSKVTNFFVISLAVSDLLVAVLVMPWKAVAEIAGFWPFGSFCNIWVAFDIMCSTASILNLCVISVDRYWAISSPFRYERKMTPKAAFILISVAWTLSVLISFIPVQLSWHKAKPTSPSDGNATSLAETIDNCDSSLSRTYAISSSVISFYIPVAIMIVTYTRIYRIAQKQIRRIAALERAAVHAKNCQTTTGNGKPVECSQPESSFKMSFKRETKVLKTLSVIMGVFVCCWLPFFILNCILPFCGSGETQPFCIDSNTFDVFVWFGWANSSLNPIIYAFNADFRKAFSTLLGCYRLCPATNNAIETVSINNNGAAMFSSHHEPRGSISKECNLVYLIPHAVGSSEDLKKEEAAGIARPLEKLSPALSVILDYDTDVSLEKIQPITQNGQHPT

Row | SMILES | B-score
1 | Cc1cc(/C=N/n2cnnc2)c(C)n1-c1ccc2ncccc2c1 | -0.264 (inactive)
2 | c1coc(-c2nc3nc4ccccc4n3nc2-c2ccco2)c1 | 2.64 (active)
3 | Cc1cccc(N2CCN(C(c3ccccc3)c3nnnn3CC3CCCO3)CC2)c1C (stereo not drawn) | -1.87 (inactive)
4 | CC1(C)Cc2ccccc2-c2nc(CN3CCOCC3)[nH]c(=O)c21 | 11.8 (active)
5 | CCOc1cc(-c2nc3cc(C)ccn3c2NCC2CCCO2)ccc1O (stereo not drawn) | -0.604 (inactive)
6 | CCOCC(=O)NCc1ccc2c(c1)cc(C)n2C | 0.132 (inactive)
7 | O=C(c1ccco1)N(Cc1nc2ccccc2c(=O)[nH]1)C1CCCC1 | -0.0551 (inactive)
8 | Cc1ccc(-n2ncc3c2ncn2nc(-c4ccco4)nc32)c(C)c1 | 0.753 (inactive)
9 | COCCNC(=O)c1snc2ccc(Cl)cc12 | 0.741 (inactive)
10 | O=c1c2c(nc3n1CCCCC3)sc1c(O)cccc12 | -6.41 (active)
11 | CC1(C)CC(=O)c2sc(N)nc2C1 | -0.282 (inactive)
12 | CC(=O)Nn1cc2c(=O)n(C)c(=O)n(C)c2c1 | 0.00279 (inactive)
13 | O=c1cccc(-c2ccc(Br)cc2)o1 | 1.11 (inactive)
14 | Cn1c(SCC(=O)N2CCOCC2)nnc1-c1ccc(NC(=O)c2ccccc2F)cc1 | -0.459 (inactive)
15 | COCCn1nnnc1C(c1cc2ccc(OC)cc2[nH]c1=O)N1CCc2ccccc2C1 (stereo not drawn) | -0.278 (inactive)
16 | CCN(CC)CCN1C(=O)C(=O)/C(=C(/O)c2ccccc2)C1c1ccccc1F (stereo not drawn) | 0.045 (inactive)
17 | Cn1nnnc1SCC(=O)N1CCN(Cc2ccccc2)CC1 | 0.031 (inactive)
18 | CCCC(=O)N(CCc1ccccc1)Cc1nc2ccccc2c(=O)[nH]1 | 0.0641 (inactive)
19 | Cc1c(CN2CCC(C)CC2)c(=O)n(-c2ccccc2)n1C | 0.319 (inactive)
20 | COCCNC(=O)Cn1cc2c(n1)CCCCC2 | -0.978 (inactive)
21 | N#CCSc1nc2ccccc2c(=O)n1-c1ccccc1 | 7.87 (active)
22 | Cc1ccc(S(=O)(=O)NC(C)C(=O)Nc2ccccc2C(=O)N2CCCC2)cc1 (stereo not drawn) | -1.42 (inactive)
23 | CCOC(=O)c1c(C2CC2)csc1NC(=O)CSCc1c(C)noc1C | -3.6 (active)
24 | Cn1c(-c2ccc(F)cc2)cnc1SCC(=O)NCc1ccco1 | -0.294 (inactive)
25 | COc1ccc(-c2n[nH]c(C)c2-c2ccc(OC)c(OC)c2)c(O)c1 | 2.72 (active)
26 | CCCCn1c(CN2CCN(CCO)CC2)nc2ccccc21 | 1.03 (inactive)
27 | Cn1c(SCC(=O)Nc2cccc(O)c2)nnc1-c1ccc(S(=O)(=O)N2CCOCC2)cc1 | 0.0252 (inactive)
28 | COc1ccc(-n2nc3c(c2NC(=O)Cc2cccc(C)c2)CS(=O)C3)cc1 (stereo not drawn) | 0.123 (inactive)
